High-throughput results as filed in PubChem BioAssay.
FBW7 activator: activators of human E3 ligase FBW7 | Q969H0 | AlphaScreen FBW7–phospho-cyclin E peptide binding, activator screen | normalized activity (activation), % at 26.1 µM | 0.13% of 650,000 active; in the data active means normalized activity above about 1.9%;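 further: purified mutant Fbw7 with reduced substrate affinity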
Target sequence (Q969H0 whole entry, looked up): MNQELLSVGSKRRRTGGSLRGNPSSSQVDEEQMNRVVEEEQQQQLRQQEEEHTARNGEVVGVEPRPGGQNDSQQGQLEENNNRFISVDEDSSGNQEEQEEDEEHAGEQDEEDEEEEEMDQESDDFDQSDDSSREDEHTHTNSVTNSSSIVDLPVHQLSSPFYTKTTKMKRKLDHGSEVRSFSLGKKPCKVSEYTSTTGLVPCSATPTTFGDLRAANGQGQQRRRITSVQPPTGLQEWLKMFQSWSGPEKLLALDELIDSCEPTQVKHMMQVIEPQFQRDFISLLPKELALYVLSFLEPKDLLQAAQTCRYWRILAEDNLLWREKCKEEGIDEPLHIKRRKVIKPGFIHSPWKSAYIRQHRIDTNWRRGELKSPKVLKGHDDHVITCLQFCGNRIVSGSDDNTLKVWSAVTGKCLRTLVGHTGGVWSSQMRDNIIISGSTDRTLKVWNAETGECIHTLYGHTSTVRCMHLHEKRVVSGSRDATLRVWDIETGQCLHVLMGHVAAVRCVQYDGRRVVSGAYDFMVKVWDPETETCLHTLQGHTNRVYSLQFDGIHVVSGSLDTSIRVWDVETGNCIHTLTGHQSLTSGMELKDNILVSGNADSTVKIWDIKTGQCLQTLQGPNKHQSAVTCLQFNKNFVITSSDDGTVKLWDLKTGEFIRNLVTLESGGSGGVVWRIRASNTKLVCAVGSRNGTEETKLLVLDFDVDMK
TEAD-YAP block: TEAD-YAP interaction inhibition; AID 1259422; HEK-TIYL cells, TEAD-Gal4/YAP UAS-luciferase luminescence; inhibition, % at 9.12 µM; 1.4% of 640,000 active; in the data active means inhibition above about 32%
MITF inh: inhibitors of human MITF. O75030. 0.91% of 650,000 active. AID 1259374. inhibition, % at 2.6 µM. AlphaScreen MITF homodimerization, bead proximity signal; in the data active means inhibition above about 50%
GPR151 activ: activators of human GPR151; Q8TDV0; PathHunter beta-arrestin GPR151 cells, luminescence; 1% of 650,000 active; activation, % at 11.2 µM; in the data active means activation above about 4.9%
GPR151 conf act: human GPR151 activation, confirmation screen. activation, % at 11.2 µM. 6,700 tested, under 10 active. shares compounds with GPR151 activ. GPR151 PathHunter beta-arrestin cells, luminescence, 90 min; % of EA-reagent control over plate median;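 active means mean percent activation across replicates above the confirmation screen cutoff of 4.91%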
GPR119 counter: activates human GPR119 in a GPR151 counter-screen; 0.3% of 6,700 active; GPR119 PathHunter beta-arrestin cells, luminescence, 90 min; 0 = compound-well median, 100 = enzyme-acceptor control; activation, % at 11.2 µM; shares compounds with GPR151 activ; AID 1508611;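 active means mean percent activation in the counterscreen above 29.09%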;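 further: counterscreen on off-target GPR119 to flag nonselective hits from the GPR151 activator screen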
Large screens that a line does not name were inactive (follow-up assays come after a bar, where shown). Most compounds without a hit are left out; they make up all but 3.4% or so of the library.

Cc1cc(C)n(/N=C/c2ccc([N+](=O)[O-])cc2)c(=O)c1C#N	none
Cc1ccc(C(=O)Nc2ccc(F)c([N+](=O)[O-])c2)o1	GPR151 activ 5.4 | GPR151 conf act inactive | GPR119 counter inactive
C=CCOc1ccc(/C(O)=C2/C(=O)C(=O)N(CCCN(C)C)C2c2ccc(OC)cc2)c(C)c1 (centres undefined)	none
COc1cccc(NC(=O)N2CCNCC2)c1	GPR151 activ 23 | GPR151 conf act inactive | GPR119 counter inactive
CS(=O)(=O)Nc1cccc(-c2cnc3c(NCc4cccnc4)nccn23)c1	none
CCN1C(=O)[C@@H](O)C[C@H]1c1ccc(OC)cc1	none
CC1CCCN(C(=O)CSc2nc3cc4c(cc3cc2C#N)OCO4)C1 (centres undefined)	none
CCOC(=O)CC(=O)N1CCc2nc(-c3cccnc3)nc(N3CCCCCC3)c2C1	GPR151 activ 7.1 | GPR151 conf act inactive | GPR119 counter inactive
Cc1cccc[n+]1CC(=O)OCC12CC3CC(CC(C3)C1)C2	none
CC(=O)c1ccc(-c2ccc(C=C3C(=O)N(C)C(=S)N(C)C3=O)o2)cc1	none
COc1ccc(C(=O)OCc2ccc([N+](=O)[O-])cc2)c(OC)c1OC	none
COc1cccc2c(=O)cc(C)n(Cc3ccccc3)c12	none
NC(=O)N/N=C/c1cn(-c2ccccc2)nc1-c1cccs1	none
CCCCC(=O)NC1(C(F)(F)F)C(=O)NC(C)=C1C#N (centres undefined)	none
Cc1ccc2cc(CCNS(=O)(=O)c3ccc([N+](=O)[O-])cc3)c(=O)[nH]c2c1	none
Cc1ncc(CO)c2cc(-c3nnc(Nc4ccccc4F)s3)c(=O)oc12	GPR151 activ 5.8 | GPR151 conf act inactive | GPR119 counter inactive
COc1ccc(CNC(=O)c2ccc(OC(C)C)cc2)cc1	none
COc1cc(CNCc2ccccn2)cc(OC)c1	none
COc1ccc(Nc2nc(N3CCN(C)CC3)c3ccccc3n2)cc1	GPR151 activ 9.5 | GPR151 conf act inactive | GPR119 counter inactive
CC(C)(C)c1nn2cnnc2n(/N=C/c2ccccc2O)c1=O	GPR151 activ 5.9 | GPR151 conf act inactive | GPR119 counter inactive
CC1CCCC(C)N1C(=O)c1cc2nc(-c3cccs3)cc(C(F)(F)F)n2n1 (centres undefined)	GPR151 activ 5.4 | GPR151 conf act inactive | GPR119 counter inactive
O=C(NCCO)C(=O)NCC(c1ccco1)S(=O)(=O)c1ccc(Cl)cc1 (centres undefined)	none
CCN1CCN(C(CC(C)C)c2nnnn2Cc2ccc3c(c2)OCO3)CC1 (centres undefined)	GPR151 activ 5.3 | GPR151 conf act inactive | GPR119 counter inactive
COC(=O)NNC(=S)NCc1ccc(C)cc1	GPR151 activ 5.6 | GPR151 conf act inactive | GPR119 counter inactive
COC(=O)c1ccc(NC(=O)C2CC2)cc1	GPR151 activ 6.3 | GPR151 conf act inactive | GPR119 counter inactive
CSc1cccc(NC(=O)COc2ccc(S(=O)(=O)NC3CCCCC3)cc2)c1	GPR151 activ 5.3 | GPR151 conf act inactive | GPR119 counter inactive
CCOc1cc(OCC)c(C=O)cc1Br	GPR151 activ 6.3 | GPR151 conf act inactive | GPR119 counter inactive
Cn1c(=O)c2c(SCC(=O)c3ccccc3)nc(-c3ccccc3F)nc2n(C)c1=O	none
O=C(c1oc2ccccc2c1N1CCCCC1)N1CCCCC1	GPR151 activ 5.0 | GPR151 conf act inactive | GPR119 counter inactive
CCc1ccccc1NC(=O)c1ccc(F)c(S(=O)(=O)N2CCCCC2C)c1 (centres undefined)	GPR151 activ 6.7 | GPR151 conf act inactive | GPR119 counter inactive
COc1ccc(-c2nc(NCCCN3CCCC3=O)c3ncn(-c4ccccc4)c3n2)cc1	none
O=C(Nc1cccc(O)c1)c1cc([N+](=O)[O-])ccc1Cl	GPR151 activ 6.4 | GPR151 conf act inactive | GPR119 counter inactive
N#C/C(=C\c1ccc(OCCOc2ccc(Br)cc2)cc1)C(N)=O	none
CCCCCCc1cc(O)c2c(C)cc(=O)oc2c1	GPR151 activ 7.0 | GPR151 conf act inactive | GPR119 counter inactive
CCCSc1nnc2c(n1)OC(c1c(F)cccc1Cl)Nc1ccccc1-2 (centres undefined)	none
CN(CCc1ccccn1)Cc1ccc(C(=O)NCc2ccccc2Cl)c(=O)[nH]1	none
C=CCOC(=O)C1=C(C)Nc2nnnn2C1c1ccc(Br)cc1 (centres undefined)	none
COc1ccc(-c2nc(NCCO)c3ncn(C4CCCCC4)c3n2)cc1	GPR151 activ 6.0 | GPR151 conf act inactive | GPR119 counter inactive
CS(=O)(=O)Oc1ccc(Cl)cc1/C=C1/N=C(c2cccs2)OC1=O	GPR151 activ 5.3 | GPR151 conf act inactive | GPR119 counter inactive
NC(=O)NC(CC(=O)O)c1ccc(Cl)cc1 (centres undefined)	GPR151 activ 7.7 | GPR151 conf act inactive | GPR119 counter inactive
CCOc1ccccc1-n1c(=S)sc2c(=O)n(-c3ccc(F)cc3)c(SCC(=O)NCc3ccco3)nc21	GPR151 activ 5.4 | GPR151 conf act inactive | GPR119 counter inactive
CCOC(=O)c1ccc(CN(Cc2ccc(OC)cc2)S(=O)(=O)c2cccc([N+](=O)[O-])c2)cc1	none
O=C(CN1CCCCCC1)N/N=C/c1ccc(F)c(Br)c1	none
CC(C)c1ccc(NC(=O)C(c2ccc3c(c2)OCO3)N(Cc2ccccc2)c2ccccc2)cc1 (centres undefined)	GPR151 activ 5.7 | GPR151 conf act inactive | GPR119 counter inactive
Cc1ccc(C(=O)NCc2cccs2)cc1C	none
Cn1c(Cn2nnc(-c3ccccc3)n2)nnc1SCC(=O)Nc1ccccc1Cl	GPR151 activ 7.6 | GPR151 conf act inactive | GPR119 counter inactive
CC1CCN(Cc2nnnn2CCCC(=O)N2CCCCC2c2ccccn2)CC1 (centres undefined)	none
CC(=O)N1N=C(c2ccc3nccnc3c2)CC1c1ccccc1 (centres undefined)	GPR151 activ 5.9 | GPR151 conf act inactive | GPR119 counter inactive
CCOC(=O)c1c(-c2ccc(C)cc2)csc1NC(=O)CC	GPR151 activ 5.1 | GPR151 conf act inactive | GPR119 counter inactive
COc1ccc(S(=O)(=O)Nc2cccc3c([N+](=O)[O-])cccc23)cc1OC	GPR151 activ 6.0 | GPR151 conf act inactive | GPR119 counter inactive
CC(C)Oc1ccc(CN2CCCC(CO)(Cc3ccccc3)C2)cc1CO (centres undefined)	GPR151 activ 5.0 | GPR151 conf act inactive | GPR119 counter inactive
CC(C)[C@H]1NC(=O)[C@H]2CN(C(=O)c3ccccc3)CCN2C1=O	none
O=C(Nc1ccc(C(F)(F)F)cc1)N[C@H]1C[C@H]2C(=O)N[C@@H](Cc3ccccc3)C(=O)N2C1	none
